Records with an inconclusive call do not appear. The source made the active and inactive calls. The calls were made as follows, unless noted: active = hit-call score of the fitted dose curve at least 0.9, where 1 is the maximum; inconclusive = response in the unintended direction; inactive = score below 0.9.
Assays:
[1] = molecular target: human Peroxisome Proliferator-activated Receptor alpha (PPARa), PPARA (gene 5465) (UniProt Q07869); assay: ATG_PPARa_TRANS: Attagene TRANS-FACTORIAL HepG2 Assay for human Peroxisome Proliferator-activated Receptor alpha (PPARa) (AID 2283001)
human Peroxisome Proliferator-activated Receptor alpha (PPARa), PPARA (gene 5465), sequence (Q07869 whole entry, looked up, the tested form may be a part): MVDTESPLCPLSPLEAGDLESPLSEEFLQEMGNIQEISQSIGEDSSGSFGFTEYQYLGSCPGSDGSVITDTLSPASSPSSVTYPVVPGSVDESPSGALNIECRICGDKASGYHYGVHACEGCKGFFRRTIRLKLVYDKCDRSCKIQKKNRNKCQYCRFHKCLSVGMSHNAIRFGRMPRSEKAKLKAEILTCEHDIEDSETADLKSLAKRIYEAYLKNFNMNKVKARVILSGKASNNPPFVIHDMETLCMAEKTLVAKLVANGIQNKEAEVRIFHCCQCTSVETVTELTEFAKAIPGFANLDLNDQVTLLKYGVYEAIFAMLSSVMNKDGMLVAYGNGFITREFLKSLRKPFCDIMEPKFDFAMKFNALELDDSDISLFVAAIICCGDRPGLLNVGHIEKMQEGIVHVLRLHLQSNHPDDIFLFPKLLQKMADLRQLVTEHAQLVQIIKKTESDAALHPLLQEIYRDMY
Summary of the method: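 Transfected HepG2 cells treated with test chemical for 24 h. RNA isolated, reverse-transcribed with oligo(dT), PCR-amplified, FAM-labelled and HpaI-digested. Fragments sized by capillary electrophoresis; gain-of-signal fit relative to DMSO.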

[2] = molecular target: human Peroxisome Proliferator-activated Receptor delta (PPARd), PPARD (gene 5467) (UniProt Q03181); assay: ATG_PPARd_TRANS: Attagene TRANS-FACTORIAL HepG2 Assay for human Peroxisome Proliferator-activated Receptor delta (PPARd) (AID 2283002)
human Peroxisome Proliferator-activated Receptor delta (PPARd), PPARD (gene 5467), sequence (Q03181 whole entry, looked up, the tested form may be a part): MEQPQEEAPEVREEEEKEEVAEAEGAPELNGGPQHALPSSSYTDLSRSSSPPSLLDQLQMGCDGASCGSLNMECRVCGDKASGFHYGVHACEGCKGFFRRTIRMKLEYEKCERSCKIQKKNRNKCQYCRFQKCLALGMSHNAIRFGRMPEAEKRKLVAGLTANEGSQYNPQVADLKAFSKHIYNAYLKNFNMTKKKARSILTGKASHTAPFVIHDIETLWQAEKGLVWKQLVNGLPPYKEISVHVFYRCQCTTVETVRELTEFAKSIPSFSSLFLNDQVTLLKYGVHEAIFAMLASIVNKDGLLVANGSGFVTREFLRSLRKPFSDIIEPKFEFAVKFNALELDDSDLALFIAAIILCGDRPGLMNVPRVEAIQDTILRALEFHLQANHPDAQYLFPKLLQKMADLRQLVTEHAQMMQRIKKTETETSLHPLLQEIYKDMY
Summary of the method: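 Transient HepG2 transfection (multiple GAL4-UAS RTUs, chimeric receptor-Gal4); 24 h dosing; total RNA → oligo(dT) RT → PCR → 6-FAM primer extension → HpaI cut → CE. Positive direction vs DMSO.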

[3] = molecular target: Peroxisome proliferator-activated receptor gamma (Homo sapiens) (UniProt P37231); assay: ATG_PPARg_TRANS: Attagene TRANS-FACTORIAL HepG2 Assay for human Peroxisome Proliferator-activated Receptor-gamma (PPARg) (AID 2283007)
Peroxisome proliferator-activated receptor gamma (Homo sapiens), sequence (P37231 whole entry, looked up, the tested form may be a part): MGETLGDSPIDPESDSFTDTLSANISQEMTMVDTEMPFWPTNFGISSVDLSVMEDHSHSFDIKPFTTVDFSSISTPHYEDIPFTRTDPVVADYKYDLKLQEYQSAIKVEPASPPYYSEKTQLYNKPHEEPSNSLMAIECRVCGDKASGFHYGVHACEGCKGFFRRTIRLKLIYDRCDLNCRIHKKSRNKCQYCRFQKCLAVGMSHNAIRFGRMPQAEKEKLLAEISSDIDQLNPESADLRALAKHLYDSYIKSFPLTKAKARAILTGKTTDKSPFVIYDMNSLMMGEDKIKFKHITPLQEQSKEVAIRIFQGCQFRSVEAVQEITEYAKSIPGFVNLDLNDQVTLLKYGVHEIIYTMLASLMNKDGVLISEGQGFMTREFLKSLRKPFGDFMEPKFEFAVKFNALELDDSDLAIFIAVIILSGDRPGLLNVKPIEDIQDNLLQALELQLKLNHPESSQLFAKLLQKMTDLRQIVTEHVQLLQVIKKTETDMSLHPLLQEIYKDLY
Summary of the method: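 Gain-of-signal endpoint relative to DMSO, derived from reporter mRNA levels quantified by RT-PCR and capillary electrophoresis. Cells were HepG2 transiently expressing a chimeric NR-Gal4 construct with GAL4-UAS reporters, exposed to chemicals for 24 h.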

[4] = molecular target: human RAR-related Orphan Receptor beta (RORb), RORB (gene 6096) (UniProt Q92753); assay: ATG_RORb_TRANS: Attagene TRANS-FACTORIAL HepG2 Assay for human RAR-related Orphan Receptor beta (RORb) (AID 2283010)
human RAR-related Orphan Receptor beta (RORb), RORB (gene 6096), sequence (Q92753 whole entry, looked up, the tested form may be a part): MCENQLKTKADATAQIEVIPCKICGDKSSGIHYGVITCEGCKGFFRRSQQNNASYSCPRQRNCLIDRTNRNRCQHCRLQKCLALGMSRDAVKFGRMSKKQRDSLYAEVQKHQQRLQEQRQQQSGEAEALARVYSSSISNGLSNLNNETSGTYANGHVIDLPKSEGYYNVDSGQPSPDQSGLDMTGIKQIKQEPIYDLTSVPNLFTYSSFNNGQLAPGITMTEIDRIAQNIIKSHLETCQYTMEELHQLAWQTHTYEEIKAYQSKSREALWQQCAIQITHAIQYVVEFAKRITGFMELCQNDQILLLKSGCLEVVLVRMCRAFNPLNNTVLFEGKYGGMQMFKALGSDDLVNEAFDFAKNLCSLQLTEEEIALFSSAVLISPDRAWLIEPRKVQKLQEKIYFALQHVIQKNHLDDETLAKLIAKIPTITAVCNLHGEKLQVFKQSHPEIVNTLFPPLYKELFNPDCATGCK
Summary of the method: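 Multiplexed transcription-factor reporter assay: HepG2 cells transiently carrying NR-Gal4/GAL4-UAS constructs, 24 h treatment, mRNA quantified by RT-PCR plus capillary electrophoresis fluorescence; activity scored as induction over DMSO.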

[5] = molecular target: Retinoic acid receptor RXR-alpha (Homo sapiens) (UniProt P19793); assay: ATG_RXRa_TRANS: Attagene TRANS-FACTORIAL HepG2 Assay for human Retinoid X Receptor alpha (RXRa) (AID 2283012)
Retinoic acid receptor RXR-alpha (Homo sapiens), sequence (P19793 whole entry, looked up, the tested form may be a part): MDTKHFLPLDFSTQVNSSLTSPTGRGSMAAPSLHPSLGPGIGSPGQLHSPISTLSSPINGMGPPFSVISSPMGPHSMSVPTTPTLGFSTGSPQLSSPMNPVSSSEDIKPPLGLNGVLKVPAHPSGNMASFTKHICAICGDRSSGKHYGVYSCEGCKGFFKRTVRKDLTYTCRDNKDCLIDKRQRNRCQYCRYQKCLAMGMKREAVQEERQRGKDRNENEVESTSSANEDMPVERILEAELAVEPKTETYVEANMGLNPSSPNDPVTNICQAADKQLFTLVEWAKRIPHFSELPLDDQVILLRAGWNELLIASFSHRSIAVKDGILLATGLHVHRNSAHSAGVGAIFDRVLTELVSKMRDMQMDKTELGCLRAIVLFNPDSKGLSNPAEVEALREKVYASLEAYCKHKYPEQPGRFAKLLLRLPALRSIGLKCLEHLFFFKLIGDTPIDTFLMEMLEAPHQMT
Summary of the method: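 Chimeric NR-GAL4 trans-activation in HepG2, 24 h treatment; reporter transcripts quantified by fluorescence on capillary electrophoresis, analysed for upward change from DMSO.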

[6] = molecular target: human Thyroid Receptor alpha (THRa1), THRA (gene 7067) (UniProt P10827); assay: ATG_THRa1_TRANS: Attagene TRANS-FACTORIAL HepG2 Assay for human Thyroid Receptor alpha (THRa1) (AID 2283014)
Summary of the method: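 HepG2 cells transiently transfected with chimeric NR-Gal4 and GAL4-UAS reporter units, dosed 24 h. Reporter mRNA quantified by RT-PCR, fluorescent labeling, HpaI digestion and capillary electrophoresis; gain-of-signal fit versus DMSO.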

[7] = molecular target: human Retinoic Acid Receptor gamma (RARg), RARG (gene 5916) (UniProt P13631); assay: ATG_RARg_TRANS: Attagene TRANS-FACTORIAL HepG2 Assay for human Retinoic Acid Receptor gamma (RARg) (AID 2283009)
Summary of the method: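 Gain-of-signal relative to DMSO is reported from fluorescent capillary electrophoresis of RT-PCR reporter products. These came from HepG2 cells expressing transfected RARg-GAL4 chimeras with UAS reporters, harvested 24 h after dosing.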

[8] = molecular target: human RAR-related Orphan Receptor gamma (RORg), RORC (gene 6097) (UniProt P51449); assay: ATG_RORg_TRANS: Attagene TRANS-FACTORIAL HepG2 Assay for human RAR-related Orphan Receptor gamma (RORg) (AID 2283011)
human RAR-related Orphan Receptor gamma (RORg), RORC (gene 6097), sequence (P51449 whole entry, looked up, the tested form may be a part): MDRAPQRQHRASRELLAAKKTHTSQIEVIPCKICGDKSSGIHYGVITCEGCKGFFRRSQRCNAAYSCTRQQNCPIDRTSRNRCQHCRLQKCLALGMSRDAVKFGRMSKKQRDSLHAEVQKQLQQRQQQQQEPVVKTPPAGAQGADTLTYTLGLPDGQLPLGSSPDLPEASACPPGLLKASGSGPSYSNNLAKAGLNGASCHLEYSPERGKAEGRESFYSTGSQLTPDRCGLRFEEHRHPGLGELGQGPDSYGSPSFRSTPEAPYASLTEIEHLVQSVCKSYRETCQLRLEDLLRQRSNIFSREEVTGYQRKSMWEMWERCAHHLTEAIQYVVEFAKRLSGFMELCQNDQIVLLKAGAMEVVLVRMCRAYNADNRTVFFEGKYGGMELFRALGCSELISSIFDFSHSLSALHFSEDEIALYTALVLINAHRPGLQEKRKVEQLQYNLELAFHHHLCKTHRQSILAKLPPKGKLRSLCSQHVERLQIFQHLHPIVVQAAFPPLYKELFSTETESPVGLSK
Summary of the method: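 HepG2 cells transiently transfected with GAL4-UAS reporter units and chimeric RORg-Gal4 construct; after 24 h chemical exposure, reporter mRNA measured by RT-PCR with fluorescent capillary electrophoresis, gain of signal fitted against DMSO.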

[9] = BSK_4H_Eotaxin3: BioMAP Diversity Plus: 4H Assay for Eotaxin 3 Biomarker Activity (AID 2283000; active = hit-call score of the fitted dose curve at least 0.9, where 1 is the maximum; inactive = score below 0.9;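 also: CCL26 protein level quantified by ELISA in parallel with SRB cytotoxicity check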); settings: primary human endothelial cells (HUVEC); actives raise or lower the signal
Summary of the method: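 Eotaxin-3 (CCL26) levels were measured by ELISA in HUVEC primary cultures 24 h post-dosing. Gain or loss of signal was fitted in both directions, with DMSO serving as baseline and negative control.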

[10] = read-out: Intercellular Adhesion Molecule 1 (ICAM1), ICAM1 (gene 3383); assay: BSK_3C_ICAM1: BioMAP Diversity Plus: 3C Assay for Intercellular Adhesion Molecule 1 (ICAM1) Biomarker Activity (AID 2283003; active = hit-call score of the fitted dose curve at least 0.9, where 1 is the maximum; inactive = score below 0.9); settings: primary human endothelial cells (HUVEC); actives raise or lower the signal
Summary of the method: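 Using DMSO as baseline, bidirectional curve fitting was applied to ICAM-1 ELISA signals from HUVEC in the 3C system, measured 24 h after compound addition.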

[11] = BSK_3C_Proliferation: Cell Proliferation Assessment in the BioMAP Diversity Plus: 3C Assay (AID 2283006; active = hit-call score of the fitted dose curve at least 0.9, where 1 is the maximum; inactive = score below 0.9); settings: primary human endothelial cells (HUVEC)
Summary of the method: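 Measured here: sulforhodamine B (0.1%) staining of TCA-fixed sub-confluent umbilical vein endothelial cultures 48 h post-dosing, absorbance 560 nm. DMSO served as negative control and baseline; both signal gain and loss were modelled.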

[12] = molecular target: Nuclear receptor subfamily 1 group I member 2 (Homo sapiens) (UniProt O75469); assay: ATG_PXR_TRANS: Attagene TRANS-FACTORIAL HepG2 Assay for human Pregnane X Receptor (PXR) (AID 2283008)
Nuclear receptor subfamily 1 group I member 2 (Homo sapiens), sequence (O75469 whole entry, looked up, the tested form may be a part): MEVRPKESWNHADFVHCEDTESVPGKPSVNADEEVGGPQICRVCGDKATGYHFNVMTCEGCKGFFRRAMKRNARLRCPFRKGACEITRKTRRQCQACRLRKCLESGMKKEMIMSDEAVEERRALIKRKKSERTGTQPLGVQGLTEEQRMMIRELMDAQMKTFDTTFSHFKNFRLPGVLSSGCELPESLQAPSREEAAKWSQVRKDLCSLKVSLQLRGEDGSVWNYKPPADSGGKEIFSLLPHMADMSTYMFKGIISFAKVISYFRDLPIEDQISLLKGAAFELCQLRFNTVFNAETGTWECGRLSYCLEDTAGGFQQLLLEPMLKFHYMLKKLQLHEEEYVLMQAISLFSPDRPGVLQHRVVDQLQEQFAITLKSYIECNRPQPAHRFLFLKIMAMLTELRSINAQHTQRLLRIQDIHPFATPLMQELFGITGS
Summary of the method: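 HepG2 transfected (FuGene 6) with GAL4-UAS reporter units + PXR-Gal4 chimera; dosed 24 h. Total RNA → oligo(dT) RT → PCR → 6-FAM primer extension → HpaI cut → CE. Gain-of-signal vs DMSO.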

[13] = read-out: E-selectin (Homo sapiens) (UniProt P16581); assay: BSK_3C_Eselectin: BioMAP Diversity Plus: 3C Assay for Eselectin Biomarker Activity (AID 2283015; active = hit-call score of the fitted dose curve at least 0.9, where 1 is the maximum; inactive = score below 0.9;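 also: cell surface E-selectin protein quantified by ELISA 24 h after dosing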); settings: primary human endothelial cells (HUVEC); actives raise or lower the signal
Summary of the method: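 Primary human umbilical vein endothelial cells (3C system), read 24 h after compound addition; E-selectin measured by ELISA. Bidirectional curve fitting against DMSO baseline; cytotoxicity by parallel SRB total-protein staining.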

[14] = read-out: Interleukin-1 alpha (IL1a), IL1A (gene 3552); assay: BSK_BE3C_IL1a: BioMAP Diversity Plus: BE3C Assay for Interleukin-1 alpha (IL1a) Biomarker Activity (AID 2283016; active = hit-call score of the fitted dose curve at least 0.9, where 1 is the maximum; inactive = score below 0.9); settings: primary human bronchial epithelial cells; actives raise or lower the signal
Summary of the method: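 Measured in human lung primary bronchial epithelial cells: IL-1a by ELISA at 24 h after dosing, with bidirectional fitting against DMSO.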

[15] = read-out: Monocyte Chemoattractant Protein-1 (MCP1), CCL2 (gene 6347); assay: BSK_3C_MCP1: BioMAP Diversity Plus: 3C Assay for Monocyte Chemoattractant Protein-1 (MCP1) Biomarker Activity (AID 2283017; active = hit-call score of the fitted dose curve at least 0.9, where 1 is the maximum; inactive = score below 0.9); settings: primary human endothelial cells (HUVEC); actives raise or lower the signal
Summary of the method: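 Human umbilical vein endothelial cells (3C system) exposed to chemicals for 24 h; MCP-1 quantified by ELISA against the DMSO baseline with bidirectional fitting, and parallel SRB staining used to assess cytotoxicity.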

[16] = read-out: Monocyte Chemoattractant Protein-1 (MCP1), CCL2 (gene 6347); assay: BSK_4H_MCP1: BioMAP Diversity Plus: 4H Assay for Monocyte Chemoattractant Protein-1 (MCP1) Biomarker Activity (AID 2283018; active = hit-call score of the fitted dose curve at least 0.9, where 1 is the maximum; inactive = score below 0.9); settings: primary human endothelial cells (HUVEC); actives raise or lower the signal
Summary of the method: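 Primary human umbilical vein endothelium is exposed to chemical for 24 h before MCP-1 is assayed by ELISA. Concentration-response fitted bidirectionally relative to DMSO.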

[17] = read-out: Human Leukocyte Antigen - DR isotype (HLADR), HLA-DRA (gene 3122); assay: BSK_3C_HLADR: BioMAP Diversity Plus: 3C Assay for Human Leukocyte Antigen - DR isotype (HLADR) Biomarker Activity (AID 2283019; active = hit-call score of the fitted dose curve at least 0.9, where 1 is the maximum; inactive = score below 0.9;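 also: ELISA of cell-surface HLA-DR on HUVEC 24 h after dosing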); settings: primary human endothelial cells (HUVEC); actives raise or lower the signal
Summary of the method: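 HUVEC monoculture, HLA-DR measured by ELISA 24 h after chemical dosing. Fitted bidirectionally against DMSO baseline; parallel SRB staining assessed cytotoxicity, with 3C proliferation read by SRB at 48 h.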

[18] = molecular target: human Retinoid X Receptor beta (RXRb), RXRB (gene 6257) (UniProt P28702); assay: ATG_RXRb_TRANS: Attagene TRANS-FACTORIAL HepG2 Assay for human Retinoid X Receptor beta (RXRb) (AID 2283013)
human Retinoid X Receptor beta (RXRb), RXRB (gene 6257), sequence (P28702 whole entry, looked up, the tested form may be a part): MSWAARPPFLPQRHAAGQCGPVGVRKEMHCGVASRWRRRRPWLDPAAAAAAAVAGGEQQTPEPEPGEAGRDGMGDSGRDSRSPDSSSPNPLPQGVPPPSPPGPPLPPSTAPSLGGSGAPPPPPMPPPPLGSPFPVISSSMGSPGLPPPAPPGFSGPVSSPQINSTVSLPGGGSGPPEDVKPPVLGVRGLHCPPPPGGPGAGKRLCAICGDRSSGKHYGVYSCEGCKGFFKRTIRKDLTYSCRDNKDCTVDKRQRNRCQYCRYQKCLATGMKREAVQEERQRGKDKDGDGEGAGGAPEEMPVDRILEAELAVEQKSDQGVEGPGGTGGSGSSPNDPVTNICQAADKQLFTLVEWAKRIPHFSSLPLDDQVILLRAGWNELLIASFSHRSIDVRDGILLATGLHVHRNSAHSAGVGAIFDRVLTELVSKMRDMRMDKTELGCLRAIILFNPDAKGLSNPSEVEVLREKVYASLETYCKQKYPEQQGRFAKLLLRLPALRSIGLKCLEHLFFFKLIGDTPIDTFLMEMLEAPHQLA
Summary of the method: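 After a 24 h incubation with test chemical, transfected HepG2 cells carrying NR-Gal4 fusions and GAL4-UAS reporter transcription units yield RNA whose reporter cDNA is FAM-labelled, HpaI-cut and sized by capillary electrophoresis; increases over DMSO are scored.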

[19] = molecular target: human Retinoic Acid Receptor beta (RARb), RARB (gene 5915) (UniProt P10826); assay: ATG_RARb_TRANS: Attagene TRANS-FACTORIAL HepG2 Assay for human Retinoic Acid Receptor beta (AID 2283004)
human Retinoic Acid Receptor beta (RARb), RARB (gene 5915), sequence (P10826 whole entry, looked up, the tested form may be a part): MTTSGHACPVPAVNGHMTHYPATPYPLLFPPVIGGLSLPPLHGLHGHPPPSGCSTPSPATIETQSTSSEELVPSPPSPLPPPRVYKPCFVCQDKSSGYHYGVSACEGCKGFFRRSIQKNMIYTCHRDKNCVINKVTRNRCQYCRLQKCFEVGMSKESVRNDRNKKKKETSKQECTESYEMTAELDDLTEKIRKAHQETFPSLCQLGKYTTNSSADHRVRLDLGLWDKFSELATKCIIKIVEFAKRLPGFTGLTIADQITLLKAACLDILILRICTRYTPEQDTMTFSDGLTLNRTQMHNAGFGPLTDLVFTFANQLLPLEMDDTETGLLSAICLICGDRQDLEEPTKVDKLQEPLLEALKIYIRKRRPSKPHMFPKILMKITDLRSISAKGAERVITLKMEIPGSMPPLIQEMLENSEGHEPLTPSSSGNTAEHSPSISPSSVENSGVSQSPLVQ
Summary of the method: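 HepG2 cells were transiently transfected with GAL4-UAS reporter units that report activity of exogenous chimeric NR-Gal4 proteins, then exposed to compound for 24 h. Reporter mRNA was quantified by RT-PCR with capillary electrophoresis fluorescence, as gain of signal over DMSO.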

[20] = molecular target: Retinoic acid receptor alpha (Homo sapiens) (UniProt P10276); assay: ATG_RARa_TRANS: Attagene TRANS-FACTORIAL HepG2 Assay for human Retinoic Acid Receptor alpha (RARa) (AID 2283005);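 as to AC50: potency for increased reporter signal meaning RARa activation over DMSO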
Summary of the method: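 Reporter transcripts, measured by RT-PCR with fluorescent labeling and capillary electrophoresis after 24 h dosing, reflect activity of an exogenous human RARa–GAL4 fusion in transiently transfected HepG2. Fitted for increase relative to DMSO.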

Measured: AC50

E-selectin (Homo sapiens), sequence (P16581 whole entry, looked up): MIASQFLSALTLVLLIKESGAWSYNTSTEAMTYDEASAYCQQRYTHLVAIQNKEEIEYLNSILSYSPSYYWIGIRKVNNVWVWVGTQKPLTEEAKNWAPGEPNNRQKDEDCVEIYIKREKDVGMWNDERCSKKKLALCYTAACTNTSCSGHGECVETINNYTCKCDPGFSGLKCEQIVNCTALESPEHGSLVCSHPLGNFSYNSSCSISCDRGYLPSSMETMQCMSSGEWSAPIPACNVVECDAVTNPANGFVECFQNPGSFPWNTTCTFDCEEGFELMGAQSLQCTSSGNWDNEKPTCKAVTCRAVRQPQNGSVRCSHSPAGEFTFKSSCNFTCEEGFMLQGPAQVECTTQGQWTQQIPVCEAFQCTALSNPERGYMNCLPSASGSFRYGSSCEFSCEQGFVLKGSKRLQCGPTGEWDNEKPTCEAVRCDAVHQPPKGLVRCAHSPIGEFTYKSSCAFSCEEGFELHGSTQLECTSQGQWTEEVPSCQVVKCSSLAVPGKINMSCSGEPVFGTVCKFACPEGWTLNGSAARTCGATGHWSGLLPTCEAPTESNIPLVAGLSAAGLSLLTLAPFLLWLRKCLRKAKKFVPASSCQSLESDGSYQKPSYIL

O=C(C=Cc1ccccc1)OCC=Cc1ccccc1
inactive: [1] | [2] | [4] | [5] | [6]
active: [3] 0.641 µM

Cc1cccc(N(C)C)c1
inactive: [1] | [3] | [7] | [4] | [8] | [6]

O=P(O)(O)OCCC(F)(F)C(F)(F)C(F)(F)C(F)(F)C(F)(F)C(F)(F)F
not listed: [1] | [3] | [7] | [18] | [19] | [20]
inactive: all other assays above

CC(CCl)OP(=O)(OC(C)CCl)OC(C)CCl (configuration not stated)
not listed: [1] | [2] | [4] | [6] | [8] | [12] | [19] | [20]
inactive: all other assays above

CC(C)c1ccccc1N
inactive: [1] | [19] | [3] | [12] | [4] | [18]

CC(C)=CCCC(C)CCOC(=O)C(C)C (configuration not stated)
inactive: [1] | [2] | [3] | [12] | [8] | [18] | [6]

c1ccc(-c2ccccc2-c2ccccc2)cc1
inactive: [2] | [3] | [4] | [5]
active: [18] 12.7 µM

CN(C)Cc1ccccc1O
inactive: [1] | [2] | [3] | [12] | [18] | [6]

Cc1ccc(S(=O)(=O)NCl)cc1
inactive: [1] | [2] | [3] | [12] | [4] | [8] | [5] | [6]

CCCCCC=O
inactive: [1] | [2] | [3] | [4] | [5] | [18] | [6]

CNC(=S)NC
inactive: [2] | [19] | [3] | [12] | [4] | [18] | [6]

CCC(=O)OCCc1ccccc1
inactive: [12] | [4] | [5] | [6]

CCCCOc1ccc(N)cc1
inactive: [3]

COC(OC(C)=O)c1ccccc1 (configuration not stated)
inactive: [2] | [3] | [12] | [4] | [8] | [5] | [6]

Cc1cc(C)cc(O)c1
inactive: [1] | [19] | [20] | [3] | [12] | [7] | [4] | [5] | [18] | [6]

Nc1cc(Cl)c(N)c(Cl)c1
inactive: [1] | [7] | [4] | [8] | [5] | [18] | [6]
active: [19] 26.5 µM | [20] 43 µM | [3] 38.7 µM | [12] 19.8 µM
